Experimental data taken from PubChem BioAssay AID1851 (National Center for Advancing Translational Sciences (NCATS), 2009).
Several values for one entry are separate records, joined by “and”; a condition that tells them apart may be missing. Equal values may be shown once. In all, about 16,000 compounds went through this assay and about 5,700 (36%) were called active. Inconclusive results (about 24%) are left out. The call rests on the fitted dose curve; in most records, active means well fitted curve in the direction sought with a large enough effect; inconclusive means small, poorly fitted or top-dose-only effect, or effect the other way; inactive means no such curve, though single readings can be large or run the other way. The list shows a part of the results.

The molecules below were run against Cytochrome P450 1A2 (Homo sapiens) (UniProt P05177) (assay: Cytochrome panel assay with activity outcomes). Settings: recombinant CYP, pro-luciferin dealkylation, luminescence, p450-cyp1a2; series mostly up to 57.1 µM; activity, negative = inhibition: at the top concentration.
Cytochrome P450 1A2 (Homo sapiens), sequence (P05177 whole entry, looked up): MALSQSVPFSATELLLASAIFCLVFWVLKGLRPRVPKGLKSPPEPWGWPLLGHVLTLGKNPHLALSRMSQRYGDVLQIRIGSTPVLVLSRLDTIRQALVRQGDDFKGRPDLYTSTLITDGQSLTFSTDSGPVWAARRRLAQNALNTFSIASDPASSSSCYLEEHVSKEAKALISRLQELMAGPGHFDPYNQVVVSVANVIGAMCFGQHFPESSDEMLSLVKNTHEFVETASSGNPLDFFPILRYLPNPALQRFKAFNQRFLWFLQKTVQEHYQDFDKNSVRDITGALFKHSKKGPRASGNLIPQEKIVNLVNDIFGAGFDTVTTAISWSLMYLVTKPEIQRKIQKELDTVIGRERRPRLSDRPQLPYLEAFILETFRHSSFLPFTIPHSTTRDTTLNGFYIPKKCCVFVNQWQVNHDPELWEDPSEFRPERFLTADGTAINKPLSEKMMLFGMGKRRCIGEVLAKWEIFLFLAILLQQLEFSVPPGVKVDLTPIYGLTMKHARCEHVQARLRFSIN
On the % scale 0 is the no-effect control and ±100 the full control effect.

AC50, active:
O=C(Cc1ccccc1)N/N=C\c1ccc(Br)o1 4.47 µM
O=C(Cc1ccccc1)N/N=C/c1cc(Br)c(Br)o1 2.24 µM
COC(=O)c1ccc(-n2cncn2)c(F)c1 0.708 µM
COc1ccccc1OCCCCCc1c(C)n[nH]c1C 1.78 µM
O=c1cc(N2CCCCC2)c(-c2ccccc2)nn1Cc1ccccc1Cl 1.26 µM
Cc1cc(Oc2ccccc2)nc(-c2ccccc2)n1 1.58 µM
Fc1ccc(Nc2ccnc(-c3ccccc3C(F)(F)F)n2)cc1 2 µM
CCOC(=O)c1c2ccc(OCC(=O)N/N=C/c3ccc(Cl)cc3)cc2n2ccccc12 3.16 µM
N#Cc1cccc(-c2ccc3ncnc(NCc4cccs4)c3c2)c1 0.1 µM
C/C(=N\N1CCN(C2c3ccccc3-c3ccccc32)CC1)c1ccncc1 8.91 µM
CCC#CCOCC(=O)Nc1ccccc1 25.1 µM
O[C@@H](C1=C/C(=C\c2ccncc2)c2ccccc21)c1ccncc1 0.1 µM
COC(=O)c1sccc1NC(=O)CN(C)NS(=O)(=O)c1ccc(F)cc1 11.2 µM
O=C(Cn1nc(C(F)F)cc1C(F)F)N/N=C/c1ccc2c(c1)OCO2 0.891 µM
Cc1cc(C)nc(Nc2ncc(O)n2-c2ccccc2)n1 2.82 µM
Cc1cc(C)n(C(=O)c2cc3ccccc3c(=O)o2)n1 7.08 µM
N/C(=N\OC(=O)Cc1ccc(-c2ccccc2)cc1)c1cccc([N+](=O)[O-])c1 14.1 µM
COc1ccc2c(c1)Cc1sc(NC(=O)c3ccco3)nc1-2 3.16 µM
CN(C)c1ccc(-c2nc(NCCc3cnc[nH]3)c3ccccc3n2)cc1 0.631 µM
N/C(=N\OC(=O)Cc1ccc(Cl)cc1)c1cccnc1 11.2 µM
Cc1ccc2nc(NC(=O)CSc3nc4c(c(=O)n3C)SC(C)C4)sc2c1 (stereo not given) 5.01 µM
COc1ccccc1CNc1ccnc(-c2ccc(N(C)C)cc2)n1 0.794 µM
CCOC(=O)CSc1cc(C(F)(F)F)nc(-c2ccccn2)n1 2.24 µM
CCCNc1nc(NCC)nc(OC)n1 11.2 µM
Cc1ccc(C(=O)Nc2ccc(Cc3ccncc3)cc2)cc1[N+](=O)[O-] 0.282 µM
NCCOB(c1ccccc1)c1ccccc1 15.8 µM
Cc1nc2cncnc2n(C2CC2)c1=O 15.8 µM
O=C(NCc1cccc(C(F)(F)F)c1)c1cc(Cl)cc(Cl)c1 12.6 µM
COc1ccc(C2=CSC(/N=C/c3ccc(F)cc3)=NN2)cc1 2.82 µM
CCOC(=O)Nc1nc(-c2ccccc2)c(C)s1 0.2 µM

activity, negative = inhibition, inactive:
O=S(=O)(O)c1ccc(-c2nnc(-c3ccccn3)nc2-c2ccc(S(=O)(=O)O)o2)o1 -8.46% [at 11.4 µM]
O=C1C=C[C@@H](O)[C@H]2[C@@H]3C(=O)N(c4cccc(Oc5ccccc5)c4)C(=O)[C@@H]3CC[C@H]12 -5.61% [at 11.4 µM]
CC(=O)N1CCC[C@@]2(CCN(c3ccccc3)C2)C1 5.33%
CC(C)[C@H](NC(=O)OC(C)(C)C)[C@@H](O)CC(=O)C(C)(C)C 0.674% [at 11.4 µM]
CNCCNS(=O)(=O)c1cccc2cnccc12 -3.93%
COc1ccc(OC)c2[nH]c(=O)c(CCNC(=O)c3ccc(S(=O)(=O)N(C)C)cc3)cc12 -13.1%
C[C@@H](Cc1ccccc1)Nc1ncnc2c1ncn2[C@@H]1O[C@@H](CO)[C@H](O)[C@@H]1O 1.16%
COc1cc(C2C(C(=O)OCCC#N)=C(C)NC3=C2S(=O)(=O)c2ccccc23)cc(OC)c1OC (stereo not given) -20.5%
Nc1nc(Cl)cc(NCCO)n1 -22.6% [at 11.4 µM]
COc1ccc(OC)c(NC(=O)C(CC(=O)O)NCc2ccco2)c1 (stereo not given) -20.7%
Cc1ccc(/C=C/C2=Cc3c(sc(NC(=O)CSc4n[nH]c(N)n4)c3C#N)C(C)(C)C2)o1 -29.2%
Cn1c(C(=O)O)c(CC(=O)NCC2COc3ccccc3O2)c2ccccc21 (stereo not given) -29.5%
COCCNC(=O)CSc1ncnc2sccc12 -12.2%
CN(C(=O)Cn1nnc(-c2cccc(C(F)(F)F)c2)n1)C1CCCCC1 -15.3%
CC(=O)N1CCC[C@@]2(CCN(Cc3nccs3)C2)C1 -9.06%
COCCNC(=O)c1cn(Cc2c(F)cccc2Cl)nn1 0.621%
C/C(CCN1CCCc2nc(C)c(C)cc21)=N\O[C@@H](C)c1cn([C@H](CO)Cc2ccccc2)nn1 -5.46% [at 11.4 µM] and -2.73% [at 11.4 µM]
COC(=O)C/C=C\[C@@H](C)[C@@H](/C=N\OC[C@@H](O)[C@H]1O[C@H]2OC(C)(C)O[C@H]2[C@@H]1O)NS(=O)(=O)c1ccc(C)cc1 0.282% [at 11.4 µM]
Cc1ccc(N2C(=O)c3n[nH]c(C)c3C2c2ccccn2)cc1 (stereo not given) -2.91%
Cc1ccc(C(=O)NC2CCCCCC2)cc1N1CCCC1=O -22.9%
Cc1ccc(S(=O)(=O)n2ccc(-c3cccc(OCc4c(F)cccc4Cl)c3)n2)cc1 -3.21%
COc1cc(C(=O)N2CCC(NC(=O)C(Cc3ccc(C(C)C)cc3)NC(C)=O)CC2)cc(OC)c1OC (stereo not given) -25.5%
Cc1nnsc1SCC(=O)O -5.81%
O=C(c1cnccn1)N1CCC2(CC1)CN(Cc1nccs1)C2 3.68%
COc1ccccc1NC(=O)Cn1cncc1-c1ccc([N+](=O)[O-])cc1 -23.8%
CCOC(=O)CCCNC(=O)CCCNC(=O)C(c1ccccc1)c1ccccc1 -14.8%
CN1CCN(CCC=C2c3ccccc3Sc3ccc(S(=O)(=O)N(C)C)cc32)CC1 -7.27%
O=C(O)/C=C1\NC(=O)c2ccccc21 8.34%
COc1cccc(/C(O)=C2/C(=O)C(=O)N(Cc3cccnc3)C2c2ccco2)c1 (stereo not given) -6.23%
COc1c(O[C@H]2O[C@@H](CO)[C@@H](O)[C@@H](O)[C@@H]2O)cc2c(c1OC)-c1ccc(SC)c(=O)cc1[C@H](NC(C)=O)CC2 -16.7% [at 25.6 µM]
COc1ccc(NC(=O)/C(=C\c2cc(OC)c(OC)cc2[N+](=O)[O-])NC(=O)c2ccccc2)cc1 9.17%
COC(=O)c1ccc(C(NC(=O)c2ccccc2)[C@]2(C)C[C@H]2C2CCCCC2)cc1 (stereo not given in full) -1.81%
CCC(c1nnnn1CCOC)N1CCN(C(=O)c2ccco2)CC1 (stereo not given) 21.4%
COCC(=O)N1CCC2(CCCN(c3ccncc3)C2)CC1 -16.3%
Cc1c(Cl)cccc1NC(=O)CN1CCC(C(O)(c2ccccc2)c2ccccc2)CC1 -25.7%
